The full ranking holds about 33,000 sequences; the median of “E-score (-0.5 to 0.5)” is about -0.01, and the highest 2% start at about 0.26. The list comes from a sample in which the highest values are over-represented; it also holds similar and randomly drawn sequences.
These sequences were tested against Ste12 (UniProt P13574) (assay: PBM E-score (8-mer binding enrichment) (E-score (-0.5 to 0.5)); higher = stronger / more preferred TF binding). Details: protein concentration: 200 nM; construct: GST-DNA-binding domain.
UniProt P13574, sequence (P13574 whole entry, the tested form may be a part): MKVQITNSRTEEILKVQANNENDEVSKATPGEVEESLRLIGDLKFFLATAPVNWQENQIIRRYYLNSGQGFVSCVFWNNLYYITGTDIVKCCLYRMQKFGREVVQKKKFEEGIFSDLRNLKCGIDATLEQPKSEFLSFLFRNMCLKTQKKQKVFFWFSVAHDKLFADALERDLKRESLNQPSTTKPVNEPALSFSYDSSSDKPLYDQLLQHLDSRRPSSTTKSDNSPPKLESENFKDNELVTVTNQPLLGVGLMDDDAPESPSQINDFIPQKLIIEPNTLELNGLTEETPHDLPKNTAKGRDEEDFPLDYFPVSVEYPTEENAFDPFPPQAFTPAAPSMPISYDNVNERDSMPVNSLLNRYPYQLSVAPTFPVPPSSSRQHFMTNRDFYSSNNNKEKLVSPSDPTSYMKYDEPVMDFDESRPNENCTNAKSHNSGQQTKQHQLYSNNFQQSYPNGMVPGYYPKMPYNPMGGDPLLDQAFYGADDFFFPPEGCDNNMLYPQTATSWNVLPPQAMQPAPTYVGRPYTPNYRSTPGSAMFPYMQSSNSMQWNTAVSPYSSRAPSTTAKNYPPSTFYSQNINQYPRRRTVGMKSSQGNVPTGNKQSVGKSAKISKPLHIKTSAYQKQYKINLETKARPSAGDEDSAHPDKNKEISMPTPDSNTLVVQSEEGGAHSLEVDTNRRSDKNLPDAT
How it was run: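 GST-tagged yeast TFs (full-length or DNA-binding domain) were made by PURExpress in vitro transcription/translation and applied at about 100-200 nM to universal all-10-mer Agilent arrays. The arrays were made double-stranded by primer extension, on fresh or once-stripped slides. Bound protein was detected with fluorescent anti-GST, and scans were normalised with masliner. Each ungapped eight-base word, pooled with its reverse complement, received an E-score (modified Wilcoxon-Mann-Whitney statistic) from the Universal PBM Analysis Suite.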

Sequence	PBM E-score
GTTTCGGA	0.334
ATAACGAA	0.0476
GCGATGAA	0.116
ATTTTTTG	0.222
TGATGAAA	0.258
CCCGCCCG	0.233
GCATCTAC	0.0977
CTACGCTC	-0.00605
TACAGACA	0.0984
TCTACAAA	0.138
AACCCACA	-0.0351
GGGTTTTA	0.217
GCGTAGCA	0.0572
GGATACTA	0.0524
GAACGGTA	-0.17
CGTTTCGA	0.195
CCTTTTAA	0.0649
CCCCACCC	0.361
AGTTGAGC	-0.152
CCTTATTA	0.187
ACCTTGGA	-0.197
CAACGCGG	-0.0344
ATTGAGAA	0.277
CGGCTATC	-0.174
CCGGTCGC	-0.0319

Sequence	PBM E-score
GAGGTAAC	0.0397
AGACCGTA	-0.0932
CATCAGAA	0.0441
ACTTGAAG	0.119
GCGCCCCA	0.056
CTGATCAC	-0.0885
AGTAGAAA	0.297
CGGCATAA	-0.0029
CCTGTTAC	0.151
CAAAATAA	0.33
CAGCTCAC	-0.301
CACCCATA	0.105
AAATGATA	0.292
AAGTCACC	-0.0787
ATAAACCG	0.0871
ATGTGAAA	0.202
GGCTCACC	-0.244
GAAATATC	0.0344
TATATAAA	0.267
AAACACTC	0.288
TAAAAGCA	0.172
CAAAGTAA	0.125
AAACAATT	0.112
CTTCTGCC	-0.122
TTATCGAA	0.196

Sequence	PBM E-score
AGTATATC	-0.0122
GGCTGAAA	0.27
ATTGGGCG	-0.00653
AACATTAA	0.301
CGGACCAA	-0.096
ATTTCACA	0.205
AACAAATA	0.341
CGGGACTA	-0.0932
GTTTTTGA	0.236
CTAAAAAA	0.278
ACTTTGAC	-0.101
AAAACAAC	0.154
CCTATTCC	0.0843
GACTACTC	-0.0788
ATTGAAGA	0.00866
TATAATAA	0.141
ACAAAATA	0.0836
CATTAAAA	0.27
AATAGTCA	-0.0559
GAACTCCC	0.0278
CAATCCGC	0.0698
CAAACGCA	-0.133
CGGTGGGA	0.033
ATCAAAAG	0.0655
ATTTAGCG	-0.0176

Sequence	PBM E-score
CCTTGAAA	0.21
CAGTGTGC	-0.187
AAATTCTC	0.105
TCCTGAAA	0.25
CTTCTAAC	-0.0172
CTTGAAAC	0.479
CAGTAGGC	-0.0958
ATTTTCCC	0.173
AGATAGAA	-0.0615
CGGGGAAA	0.272
GAATGAAA	0.322
GGCAAAAA	0.346
ACAAAAAC	0.201
CCCAGGTC	-0.207
ATATTAGA	0.0159
TAGTAAAA	0.211
ACATCCCC	0.321
TACTATCA	0.13
GAAACGTA	0.325
CTGTCTCA	0.158
TGTTGAAA	0.311
AATTTCAT	0.0623
ATGAGACA	0.338
AGCTAGAA	-0.0198
TGATTTAA	0.266

Sequence	PBM E-score
AATGGGAG	0.021
CCCTGTTA	0.279
AAATATTA	0.352
CGTAACAG	0.205
AACTGAAA	0.422
CGCTGAGC	-0.154
ACTTTCAG	0.0489
CGAGGACA	-0.0668
GCATCCGA	-0.0885
AAACCGCC	0.212
GTTTAATA	0.179
AGCAGTTG	-0.126
CACCTAAC	0.0515
ACCAGACG	-0.174
CATTTAAG	-0.0794
AAAAAGCA	0.108
GAACCCAA	-0.0682
ATCCCCTA	-0.0687
GAAATTGA	0.12
GTACCTCA	-0.173
AAGTGAAA	0.291
CCGCTAAG	0.109
GTGTGAGA	0.0959
ATAGTTTA	0.0232
CAACATGA	0.0787

Sequence	PBM E-score
CAACACCG	-0.103
CTATCGCA	-0.0857
GCCCTCAA	-0.23
ACCAACAT	0.125
TCTTCTCA	0.019
AGATTATC	-0.0475
ATACCAGG	0.0311
CAACATAA	0.189
ATGTTACG	-0.0262
GTCTAACA	-0.0889
AGATGGCT	-0.0505
AATGTTTA	0.174
GATTAAAA	0.234
CAGTTAGC	-0.218
CCGACACA	-0.0323
GCTTAAAA	0.31
CGCTTGCC	-0.062
AACAATAA	0.301
AGAAACAG	0.0492
CGATGAAA	0.289
CAGCTTAC	0.0225
ACCGTCTG	-0.00201
ATAAAATA	0.257
GGCCCGAC	0.15
ATATTTTA	0.235

Sequence	PBM E-score
ACTTTGAT	0.11
TCAACTCA	0.0748
TCGTCTCA	0.134
CTTTCAAA	0.246
GAATAATC	0.00357
TGGTGCAA	-0.18
AAAAAAAC	0.331
ACAAAACG	0.35
GTTTGATA	0.301
ACGAAACC	0.242
ATGGACCG	-0.00313
GATGAAAA	0.281
AATTAAGT	0.118
ACAACTTA	0.053
AAGTTTTC	0.0212
CCGCACCC	0.222
CCATCAAC	-0.144
AATAAACC	0.269
CTCTGAAC	-0.092
ATTTGCTA	0.0107
AGTAGGAG	-0.119
AGCCTTAT	0.0824
ATCTCAAT	0.0795
TCTAACAA	0.127
ATTATCCC	0.0652

Sequence	PBM E-score
CGCGCGCA	0.208
AAATAATA	0.257
CTTGAAAA	0.157
ATTGAAAA	0.352
CCCTGACA	-0.0188
CTCACTAC	0.00581
ACGAGCCT	-0.0238
AGTTTGAA	0.174
GTGTGAAA	0.307
AGGAAAAC	-0.0394
GCTTGACA	0.0364
CCCATAGA	-0.143
ATGTTTAA	0.0895
ATCTCAGC	-0.112
AAGTAACG	0.141
AACTTTTA	0.228
AAAAAAGG	0.244
GCTCGCCA	-0.0532
CGCCGCAG	0.0202
ACATCTGA	-0.24
AAAAAAGA	0.182
ACCTCCAC	-0.0491
AATATGAC	0.0945
CAGACTTC	-0.0901
AAAAGTTG	0.127

Sequence	PBM E-score
CTGAAACC	0.47
AATTGAAC	-0.0364
AAGTGCAA	-0.0141
CTTGCATA	-0.045
ATATTAAA	0.29
AGTTACAA	0.157
ATTTAATC	0.209
GCAATAAA	0.279
ACCCCACG	-0.159
ATTATCCG	0.294
ACAACTCG	0.0864
TAGTGAAA	0.324
ATCGCGCG	0.0537
CTTCAAAC	0.218
CTGTTTTA	0.308
GGTCACAA	-0.022
CAAACGCG	0.292
ATGTCTGG	0.0356
GGGAGAAC	-0.0492
TCAGTCAA	-0.0289
CCATTTTC	0.0892
AACGTTGG	0.038

Reference: the supplement of paper PMC3334620
